The results in this text go back to PubChem BioAssay (EPA / NIEHS).

Molecules are shown by their SMILES. Results filed as inconclusive are left out. More than one record can exist for a structure, and the calls need not agree. Activity calls are given as the source filed them. Rule for the calls: active = hit-call score of the fitted dose curve at least 0.9, where 1 is the maximum; inconclusive = response in the unintended direction; inactive = score below 0.9.

A short description of one experiment: Tanguay_ZF_120hpf_PFIN_legacy: (Legacy) Oregon State University Tanguay Lab 120 Hour Post-fertilization zebrafish Assay for Pectoral Fin Malformation (AID 2283648).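 Note: each larva judged yes or no for fin defect by brightfield with dead larvae skipped.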 A digest of the protocol: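 Binary pectoral fin malformation call at 120 hpf by brightfield microscopy; 5D wild-type zebrafish, chorion removed at 4 hpf, one embryo per well from 6 hpf, static exposure at 28C; DMSO (0.64% final) as baseline.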
In the case of `Cn1sc(Cl)cc1=O`, the result was inactive.

For the compound `O=c1[nH]c(=O)[nH]c(=O)[nH]1`, the call was inactive.

As for `Oc1cccc2cccnc12`, the result was inactive.

For `O=C(O)C(Cl)(Cl)Cl`, the call was inactive.

With `O=C(O)C(F)(F)C(F)(F)C(F)(F)C(F)(F)C(F)(F)C(F)(F)C(F)(F)C(F)(F)C(F)(F)C(F)(F)F`, the result was inactive.

Take `CCCCCCCCc1ccc(O)cc1`: the result was inactive.

In the case of `O=C(Nc1ccc2[nH]ccc2c1)c1cc2cc(F)ccc2n1Cc1cccc(F)c1`, the compound was classed as inactive.

Broadly, the AC50 is the concentration at which the activity in the assay is half-maximal. Consider `COc1cc(-c2ccc(N)c(OC)c2)ccc1N`, for which the AC50 is 87.5 µM (active) and the compound was classed as inactive.

Turning to `C=C(C)C(=O)[O][Sn]([CH2]CCC)([CH2]CCC)[CH2]CCC`, the outcome was inactive.

For the compound `CC(C)(c1ccccc1)c1ccc(O)c(C(C)(C)c2ccccc2)c1`, the compound was classed as inactive.

Turning to `CCOP(=S)(OCC)SCSP(=S)(OCC)OCC`, the result was inactive.

Regarding `CC(=O)[O][Hg][c]1ccccc1`, the call was inactive.

For the compound `CC(C)(C)CC(C)(C)c1ccc(O)cc1`, the compound was classed as inactive.

On to `C=CC(=O)OCCCCCC(C)C`, for which the call was inactive.

Turning to `CCC(=O)C(CC(C)N(C)C)(c1ccccc1)c1ccccc1` (stereo unspecified), the compound was classed as inactive.

As to `O=C1C2(Cl)C3(Cl)C4(Cl)C(Cl)(Cl)C5(Cl)C3(Cl)C1(Cl)C5(Cl)C24Cl` (stereo unspecified), the compound was classed as inactive.

`C[C@]12CCC(=O)C[C@@H]1CC[C@@H]1[C@@H]2CC[C@]2(C)[C@@H](O)CC[C@@H]12`: the compound was called inactive.

For `CC(C)(C)c1cc(O)ccc1O`, the compound was called inactive.

On to `ClC1(Cl)C2(Cl)C3(Cl)C4(Cl)C(Cl)(Cl)C5(Cl)C3(Cl)C1(Cl)C5(Cl)C24Cl` (stereo unspecified), for which the outcome was inactive.

In the case of `CC(C)(OO)c1ccccc1`, the result was inactive.

On to `O=[N+]([O-])c1ccc(O)c([N+](=O)[O-])c1`, for which the compound was called inactive.

With `CCN1CCC2(CC1)COc1cc3c(cc12)N(C(=O)c1ccc(-c2ccc(-c4nnc(C)o4)cc2C)cc1)CC3`, the result was inactive.

As for `O=C(O)C(F)(F)C(F)(F)C(F)(F)C(F)(F)C(F)(F)C(F)(F)F`, the outcome was inactive.

Take `Cc1ccccc1N`: the outcome was inactive.

A further experiment can be described thus: Tanguay_ZF_120hpf_CFIN_legacy: (Legacy) Oregon State University Tanguay Lab 120 Hour Post-fertilization zebrafish Assay for Caudal Fin Malformation (AID 2283649). A digest of the protocol:
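Binary presence or absence of caudal fin malformation at 120 hpf, read by brightfield microscopy, with DMSO as baseline. Larvae came from 5D wild-type embryos exposed statically from 6 hpf at 28C after pronase dechorionation.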
Consider `CCOP(=S)(OCC)Oc1nc(Cl)c(Cl)cc1Cl`, for which the outcome was inactive.

In the case of `CCC(C)(C)c1ccc(O)c(C(C)(C)CC)c1`, the compound was classed as inactive.

Consider `Cn1sc(Cl)cc1=O`, for which the compound was called inactive.

Take `Oc1cccc2cccnc12`: the outcome was inactive.

Turning to `O=C(O)C(Cl)(Cl)Cl`, the result was inactive.

In the case of `O=C(O)C(F)(F)C(F)(F)C(F)(F)C(F)(F)C(F)(F)C(F)(F)C(F)(F)C(F)(F)C(F)(F)C(F)(F)F`, the outcome was inactive.

`CCCCCCCCc1ccc(O)cc1`: the call was inactive.

For `O=C(Nc1ccc2[nH]ccc2c1)c1cc2cc(F)ccc2n1Cc1cccc(F)c1`, the compound was called inactive.

Take `COc1cc(-c2ccc(N)c(OC)c2)ccc1N`: the call was inactive.

`C=C(C)C(=O)[O][Sn]([CH2]CCC)([CH2]CCC)[CH2]CCC`: the result was inactive.

Regarding `C[C@@H]1C[C@@H]([C@H](O)CC2CC(=O)NC(=O)C2)C(=O)[C@@H](C)C1`, the outcome was inactive.

For `CC(C)(c1ccccc1)c1ccc(O)c(C(C)(C)c2ccccc2)c1`, the compound was classed as inactive.

As to `CCOP(=S)(OCC)SCSP(=S)(OCC)OCC`, the call was inactive.

`CC(=O)[O][Hg][c]1ccccc1`: the result was inactive.

Consider `CN(C)N=O`, for which the compound was classed as inactive.

Regarding `CC(C)(C)CC(C)(C)c1ccc(O)cc1`, the result was inactive.

For the compound `C=CC(=O)OCCCCCC(C)C`, the compound was classed as inactive.

In the case of `CCC(=O)C(CC(C)N(C)C)(c1ccccc1)c1ccccc1` (stereo unspecified), the call was inactive.

With `O=C1C2(Cl)C3(Cl)C4(Cl)C(Cl)(Cl)C5(Cl)C3(Cl)C1(Cl)C5(Cl)C24Cl` (stereo unspecified), the compound was classed as inactive.

Regarding `C[C@]12CCC(=O)C[C@@H]1CC[C@@H]1[C@@H]2CC[C@]2(C)[C@@H](O)CC[C@@H]12`, the compound was classed as inactive.

On to `CC(C)(C)c1cc(O)ccc1O`, for which the call was inactive.

As to `ClC1(Cl)C2(Cl)C3(Cl)C4(Cl)C(Cl)(Cl)C5(Cl)C3(Cl)C1(Cl)C5(Cl)C24Cl` (stereo unspecified), the call was inactive.

As to `CC(C)(OO)c1ccccc1`, the compound was classed as inactive.

For the compound `NC(=O)O`, the compound was classed as inactive.

For the compound `ClCC(Cl)CCl`, the call was inactive.

Turning to `O=C(O)C(F)(F)C(F)(F)C(F)(F)C(F)(F)C(F)(F)C(F)(F)F`, the call was inactive.

For the compound `Cc1ccccc1N`, the compound was called inactive.

The nature of another experiment: Tanguay_ZF_120hpf_PIG_legacy: (Legacy) Oregon State University Tanguay Lab 120 Hour Post-fertilization zebrafish Assay for Pigmentation Malformation (AID 2283650).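 Note: dechorionated Tropical 5D zebrafish embryos exposed singly from 6 to 120 hpf.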 A digest of the protocol:
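Brightfield scoring of pigmentation malformation at 120 hpf, recorded as binary present/absent per larva. Exposure: dechorionated 5D wild-type embryos, one per well, static from 6 hpf at 28C, final DMSO 0.64% (vol/vol). Dead embryos not scored.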
Consider `CCOP(=S)(OCC)Oc1nc(Cl)c(Cl)cc1Cl`, for which the outcome was inactive.

As to `CCC(C)(C)c1ccc(O)c(C(C)(C)CC)c1`, the compound was classed as inactive.

Turning to `Cn1sc(Cl)cc1=O`, the call was inactive.

For `O=c1[nH]c(=O)[nH]c(=O)[nH]1`, the compound was called inactive.

With `Oc1cccc2cccnc12`, the call was inactive.

As for `O=C(O)C(Cl)(Cl)Cl`, the compound was called inactive.

Regarding `CC12CC1(C)C(=O)N(c1cc(Cl)cc(Cl)c1)C2=O` (stereo unspecified), the compound was called inactive.

For `O=C(O)C(F)(F)C(F)(F)C(F)(F)C(F)(F)C(F)(F)C(F)(F)C(F)(F)C(F)(F)C(F)(F)C(F)(F)F`, the compound was called inactive.

`O=C(Nc1ccc2[nH]ccc2c1)c1cc2cc(F)ccc2n1Cc1cccc(F)c1`: the result was inactive.

Turning to `COc1cc(-c2ccc(N)c(OC)c2)ccc1N`, the compound was called inactive.

Take `C=C(C)C(=O)[O][Sn]([CH2]CCC)([CH2]CCC)[CH2]CCC`: the compound was called inactive.

As for `C[C@@H]1C[C@@H]([C@H](O)CC2CC(=O)NC(=O)C2)C(=O)[C@@H](C)C1`, the outcome was inactive.

As to `CC(C)(c1ccccc1)c1ccc(O)c(C(C)(C)c2ccccc2)c1`, the call was inactive.

`CC(=O)[O][Hg][c]1ccccc1`: the outcome was inactive.

For the compound `CCC(=O)C(CC(C)N(C)C)(c1ccccc1)c1ccccc1` (stereo unspecified), the call was inactive.

For `O=C1C2(Cl)C3(Cl)C4(Cl)C(Cl)(Cl)C5(Cl)C3(Cl)C1(Cl)C5(Cl)C24Cl` (stereo unspecified), the outcome was inactive.

As for `C[C@]12CCC(=O)C[C@@H]1CC[C@@H]1[C@@H]2CC[C@]2(C)[C@@H](O)CC[C@@H]12`, the outcome was inactive.

On to `ClC1(Cl)C2(Cl)C3(Cl)C4(Cl)C(Cl)(Cl)C5(Cl)C3(Cl)C1(Cl)C5(Cl)C24Cl` (stereo unspecified), for which the result was inactive.

For the compound `CC(C)(OO)c1ccccc1`, the result was inactive.

Regarding `O=[N+]([O-])c1ccc(O)c([N+](=O)[O-])c1`, the outcome was inactive.

In the case of `CCN1CCC2(CC1)COc1cc3c(cc12)N(C(=O)c1ccc(-c2ccc(-c4nnc(C)o4)cc2C)cc1)CC3`, the result was inactive.

`ClCC(Cl)CCl`: the call was inactive.

As for `O=C(O)C(F)(F)C(F)(F)C(F)(F)C(F)(F)C(F)(F)C(F)(F)F`, the compound was called inactive.

For `Cc1ccccc1N`, the compound was called inactive.
